In ChEMBL document CHEMBL3988442, “University of Dundee, Small-Polar-MMV Screening Library” (2021):
For some of these results: Entries with a potency or affinity are not part of this list.

Columns and labels:
Design in all cases: scale not given: direction of the effect not stated beside the values
[1] = biological target: Protein translocase subunit SecA (Escherichia coli (strain K12)) (UniProt P10408); assay: Assay to Identify E. coli SecA ATPase Inhibitors; assay type: functional; conditions: 30 µM
[2] = biological target: T1, Ubiquitin-activating enzyme e1, putative (Leishmania donovani (strain BPK282A1)) (UniProt E9BSI1); assay: Leishmania donovani Ubiquitin Activating Enzyme (LdE1); assay type: functional; conditions: 30 µM
T1 sequence (whole entry): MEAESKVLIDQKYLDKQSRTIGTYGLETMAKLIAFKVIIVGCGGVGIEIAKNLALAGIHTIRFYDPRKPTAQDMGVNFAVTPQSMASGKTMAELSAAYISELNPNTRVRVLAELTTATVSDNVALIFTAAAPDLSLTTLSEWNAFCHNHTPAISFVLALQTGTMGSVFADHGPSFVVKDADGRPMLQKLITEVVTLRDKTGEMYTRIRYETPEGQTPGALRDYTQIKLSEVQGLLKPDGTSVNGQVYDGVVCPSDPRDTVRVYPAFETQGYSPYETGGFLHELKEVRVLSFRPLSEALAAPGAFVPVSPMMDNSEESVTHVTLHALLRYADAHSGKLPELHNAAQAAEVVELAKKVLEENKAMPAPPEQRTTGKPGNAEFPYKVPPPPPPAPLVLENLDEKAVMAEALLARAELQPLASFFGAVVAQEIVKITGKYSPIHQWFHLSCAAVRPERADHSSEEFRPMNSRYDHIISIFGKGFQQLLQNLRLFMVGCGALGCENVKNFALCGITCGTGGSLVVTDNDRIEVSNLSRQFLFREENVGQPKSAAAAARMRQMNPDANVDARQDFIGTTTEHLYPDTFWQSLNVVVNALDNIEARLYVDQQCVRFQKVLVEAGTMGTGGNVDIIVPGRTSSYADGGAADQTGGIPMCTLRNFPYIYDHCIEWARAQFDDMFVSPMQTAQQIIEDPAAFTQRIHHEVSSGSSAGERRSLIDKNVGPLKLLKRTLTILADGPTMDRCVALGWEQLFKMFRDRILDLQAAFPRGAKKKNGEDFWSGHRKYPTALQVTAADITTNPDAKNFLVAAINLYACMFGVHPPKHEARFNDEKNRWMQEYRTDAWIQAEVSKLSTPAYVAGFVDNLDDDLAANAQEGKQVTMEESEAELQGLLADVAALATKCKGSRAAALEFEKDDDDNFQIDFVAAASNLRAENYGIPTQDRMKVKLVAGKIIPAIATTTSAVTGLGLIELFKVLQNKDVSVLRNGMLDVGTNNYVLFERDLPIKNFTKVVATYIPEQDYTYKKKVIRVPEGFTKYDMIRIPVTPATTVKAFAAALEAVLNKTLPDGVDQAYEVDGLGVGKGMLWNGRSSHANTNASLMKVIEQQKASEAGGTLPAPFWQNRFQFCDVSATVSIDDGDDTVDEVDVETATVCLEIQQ

[3] = biological target: AMP-activated protein kinase, AMPK (Homo sapiens) (UniProt P54646+O43741+P54619+Q9UGJ0+Q9Y478+Q13131+Q9UGI9); assay: AMP-dependent Kinase enzyme assay. An in vitro enzyme assay that detects ADP turnover that is directly proportional to AMPK activity. This uses naive AMPK that is activated during the assay with MK-8722; assay type: functional; conditions: 30 µM
[4] = biological target: Sialic acid-binding Ig-like lectin 9 (Homo sapiens) (UniProt Q9Y336); assay: Hs-Siglec9 ALPHAscreen SOP 20170721; conditions: 10 µM
[5] = tested on: Trypanosoma cruzi; assay: Trypanosoma cruzi phosphomannomutase and mannose-1-phosphate guanylyltransferase assay; assay type: functional; conditions: 10 µM
[6] = biological target: T2, Arginase-2, mitochondrial (Homo sapiens) (UniProt P78540); assay: in vitro enzyme assay to detect the production of urea directly proportional to the activity of Arginase II; assay type: functional; conditions: 33.3 µM; note: in the data most compounds retested in dose-response had high values
T2 sequence (whole entry): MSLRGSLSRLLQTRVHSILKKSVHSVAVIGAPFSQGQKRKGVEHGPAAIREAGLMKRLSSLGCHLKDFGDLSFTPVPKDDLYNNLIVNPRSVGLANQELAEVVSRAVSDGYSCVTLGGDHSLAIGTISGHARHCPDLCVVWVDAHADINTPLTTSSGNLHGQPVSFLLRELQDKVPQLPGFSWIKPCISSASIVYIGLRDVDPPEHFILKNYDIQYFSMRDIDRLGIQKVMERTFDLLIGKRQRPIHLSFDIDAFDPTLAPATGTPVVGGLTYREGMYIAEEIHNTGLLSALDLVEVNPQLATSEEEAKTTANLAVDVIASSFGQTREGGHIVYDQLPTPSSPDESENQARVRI

[7] = biological target: T3, Proteasome subunit beta (Trypanosoma cruzi) (UniProt O96673); assay: Trypanosoma cruzi proteasome chymotrypsin-like activity (TcProtChymo) assay.; note: in the data most compounds retested in dose-response had high values; assay type: functional; conditions: 9.37 µM
T3 sequence (whole entry): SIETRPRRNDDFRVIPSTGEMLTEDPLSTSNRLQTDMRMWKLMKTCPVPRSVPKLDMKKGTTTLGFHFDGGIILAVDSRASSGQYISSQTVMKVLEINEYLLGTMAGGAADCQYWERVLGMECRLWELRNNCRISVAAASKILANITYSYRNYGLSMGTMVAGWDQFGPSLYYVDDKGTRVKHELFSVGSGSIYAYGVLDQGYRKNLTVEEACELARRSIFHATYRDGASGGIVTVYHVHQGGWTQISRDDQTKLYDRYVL

[8] = species: Homo sapiens; assay: To identify inhibition of the IFN signalling (Jak-Stat) pathway via expression of an eGFP reporter gene under the control of an IFN-stimulated response element (ISRE) containing MxA promoter.; assay type: functional; conditions: 30 µM
[9] = biological target: T4, Tyrosyl-tRNA synthetase, putative (Trypanosoma cruzi (strain CL Brener)) (UniProt Q4DSP6); assay: Trypanosoma cruzi tyrosyl tRNA synthetase (TcYRS) _High Tyrosine SOP; assay type: functional; conditions: 30 µM; note: in the data most compounds retested in dose-response had high values
T4 sequence (whole entry): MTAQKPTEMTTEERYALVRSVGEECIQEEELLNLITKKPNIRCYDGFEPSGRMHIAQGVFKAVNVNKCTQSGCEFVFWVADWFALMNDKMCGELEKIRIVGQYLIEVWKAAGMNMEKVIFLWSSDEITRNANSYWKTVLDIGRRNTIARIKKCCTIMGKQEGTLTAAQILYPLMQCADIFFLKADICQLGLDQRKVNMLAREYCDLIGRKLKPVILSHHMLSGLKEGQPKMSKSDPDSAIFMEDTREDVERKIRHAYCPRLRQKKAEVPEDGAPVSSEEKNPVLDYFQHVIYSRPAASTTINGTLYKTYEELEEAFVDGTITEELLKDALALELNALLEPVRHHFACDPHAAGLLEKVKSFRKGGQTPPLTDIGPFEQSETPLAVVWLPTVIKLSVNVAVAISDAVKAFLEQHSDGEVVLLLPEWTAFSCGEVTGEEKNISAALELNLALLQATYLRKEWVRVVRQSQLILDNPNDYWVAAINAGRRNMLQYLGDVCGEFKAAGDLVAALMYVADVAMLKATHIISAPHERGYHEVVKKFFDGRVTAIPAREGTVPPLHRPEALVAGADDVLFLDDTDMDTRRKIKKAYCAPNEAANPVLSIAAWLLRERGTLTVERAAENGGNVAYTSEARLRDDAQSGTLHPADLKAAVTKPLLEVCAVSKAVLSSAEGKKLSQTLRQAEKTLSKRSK

[10] = biological target: T4, Tyrosyl-tRNA synthetase, putative (Trypanosoma cruzi (strain CL Brener)); assay: Trypanosoma cruzi tyrosyl tRNA synthetase (TcYRS) SOP; assay type: functional; conditions: 30 µM
[11] = biological target: Chromo domain-containing protein 1 (Saccharomyces cerevisiae (strain ATCC 204508 / S288c) (Baker's yeast)) (UniProt P32657); assay: ScCHD-1 Enzyme Inhibition Assay; assay type: functional; conditions: 30 µM; note: in the data most compounds retested in dose-response had high values
Sequence of Chromo domain-containing protein 1 (Saccharomyces cerevisiae (strain ATCC 204508 / S288c) (Baker's yeast)) (P32657 whole entry, the tested form may be a part): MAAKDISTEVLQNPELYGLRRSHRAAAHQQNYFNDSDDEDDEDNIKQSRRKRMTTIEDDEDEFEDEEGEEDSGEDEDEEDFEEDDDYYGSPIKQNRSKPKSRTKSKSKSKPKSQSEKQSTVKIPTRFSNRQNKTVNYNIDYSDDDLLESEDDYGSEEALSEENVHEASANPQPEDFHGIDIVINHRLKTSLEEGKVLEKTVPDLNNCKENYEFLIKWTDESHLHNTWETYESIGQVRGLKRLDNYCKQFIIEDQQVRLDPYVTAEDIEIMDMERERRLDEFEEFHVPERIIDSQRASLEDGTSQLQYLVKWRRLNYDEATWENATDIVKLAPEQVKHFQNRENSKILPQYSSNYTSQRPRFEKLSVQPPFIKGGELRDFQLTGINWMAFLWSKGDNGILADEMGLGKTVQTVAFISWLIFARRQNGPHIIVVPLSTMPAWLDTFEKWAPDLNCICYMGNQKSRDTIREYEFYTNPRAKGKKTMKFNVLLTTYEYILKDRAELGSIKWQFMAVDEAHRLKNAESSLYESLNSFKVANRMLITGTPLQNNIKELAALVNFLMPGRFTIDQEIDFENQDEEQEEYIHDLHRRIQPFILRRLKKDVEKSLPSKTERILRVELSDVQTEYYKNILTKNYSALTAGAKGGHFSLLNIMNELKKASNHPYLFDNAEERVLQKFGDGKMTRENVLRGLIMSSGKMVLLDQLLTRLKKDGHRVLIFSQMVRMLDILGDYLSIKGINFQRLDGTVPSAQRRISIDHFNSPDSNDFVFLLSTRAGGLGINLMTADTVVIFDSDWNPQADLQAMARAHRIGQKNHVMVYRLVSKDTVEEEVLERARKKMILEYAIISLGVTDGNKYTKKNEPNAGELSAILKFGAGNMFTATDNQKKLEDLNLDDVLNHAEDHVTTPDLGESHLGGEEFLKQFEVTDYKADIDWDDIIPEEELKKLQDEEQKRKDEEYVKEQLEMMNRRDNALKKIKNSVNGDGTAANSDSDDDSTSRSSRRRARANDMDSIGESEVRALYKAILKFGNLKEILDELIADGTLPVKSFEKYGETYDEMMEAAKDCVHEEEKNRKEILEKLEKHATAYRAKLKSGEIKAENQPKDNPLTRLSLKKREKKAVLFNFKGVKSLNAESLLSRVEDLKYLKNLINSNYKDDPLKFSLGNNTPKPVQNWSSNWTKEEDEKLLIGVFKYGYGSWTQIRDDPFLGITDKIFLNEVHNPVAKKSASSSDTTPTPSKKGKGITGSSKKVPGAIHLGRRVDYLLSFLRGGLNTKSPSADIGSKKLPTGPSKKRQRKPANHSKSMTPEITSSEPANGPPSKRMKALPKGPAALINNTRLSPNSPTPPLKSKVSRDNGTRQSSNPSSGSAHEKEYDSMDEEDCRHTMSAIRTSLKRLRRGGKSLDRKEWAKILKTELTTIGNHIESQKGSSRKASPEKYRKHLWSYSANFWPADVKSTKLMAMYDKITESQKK

Sequence of Protein translocase subunit SecA (Escherichia coli (strain K12)) (P10408 whole entry): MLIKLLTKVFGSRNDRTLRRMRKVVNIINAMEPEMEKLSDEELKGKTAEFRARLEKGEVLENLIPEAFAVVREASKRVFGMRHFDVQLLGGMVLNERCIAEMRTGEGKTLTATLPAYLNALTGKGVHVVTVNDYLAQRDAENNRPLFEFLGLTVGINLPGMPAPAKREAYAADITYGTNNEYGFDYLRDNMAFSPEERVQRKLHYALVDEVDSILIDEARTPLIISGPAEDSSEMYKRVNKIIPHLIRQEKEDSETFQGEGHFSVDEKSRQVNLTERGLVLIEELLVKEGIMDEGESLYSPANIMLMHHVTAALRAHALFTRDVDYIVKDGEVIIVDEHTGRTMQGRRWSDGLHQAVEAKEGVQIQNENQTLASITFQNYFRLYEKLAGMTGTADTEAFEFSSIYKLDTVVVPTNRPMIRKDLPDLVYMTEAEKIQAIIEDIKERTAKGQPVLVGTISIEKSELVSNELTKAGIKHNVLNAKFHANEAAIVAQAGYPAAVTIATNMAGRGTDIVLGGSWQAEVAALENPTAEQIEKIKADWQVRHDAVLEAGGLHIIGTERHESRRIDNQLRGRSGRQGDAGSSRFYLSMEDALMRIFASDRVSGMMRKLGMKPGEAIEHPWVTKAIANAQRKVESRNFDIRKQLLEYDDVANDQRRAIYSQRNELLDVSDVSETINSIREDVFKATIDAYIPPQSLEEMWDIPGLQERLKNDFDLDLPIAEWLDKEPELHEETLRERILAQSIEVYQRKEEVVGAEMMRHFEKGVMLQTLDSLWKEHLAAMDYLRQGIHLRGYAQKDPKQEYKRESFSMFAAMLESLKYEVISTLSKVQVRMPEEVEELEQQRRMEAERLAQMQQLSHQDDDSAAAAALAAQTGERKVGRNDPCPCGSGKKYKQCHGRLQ
Sequence of Sialic acid-binding Ig-like lectin 9 (Homo sapiens) (Q9Y336 whole entry): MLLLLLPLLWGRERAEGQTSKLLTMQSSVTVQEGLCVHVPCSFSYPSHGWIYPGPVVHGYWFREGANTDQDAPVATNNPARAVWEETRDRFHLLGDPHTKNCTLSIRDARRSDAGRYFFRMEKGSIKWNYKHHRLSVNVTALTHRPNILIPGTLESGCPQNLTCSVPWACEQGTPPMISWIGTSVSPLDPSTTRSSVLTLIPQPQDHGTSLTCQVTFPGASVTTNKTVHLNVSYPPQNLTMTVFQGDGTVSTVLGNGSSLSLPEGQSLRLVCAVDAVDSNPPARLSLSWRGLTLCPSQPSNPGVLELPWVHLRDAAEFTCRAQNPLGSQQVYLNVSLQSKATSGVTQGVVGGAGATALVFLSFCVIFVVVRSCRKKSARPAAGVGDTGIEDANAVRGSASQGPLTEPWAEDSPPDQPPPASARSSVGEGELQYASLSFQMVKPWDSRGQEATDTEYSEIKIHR

Row | SMILES | Percent Effect [1] [%] | Percent Effect [2] [%] | Percent Effect [3] [%] | Percent Effect [4] [%] | Percent Effect [5] [%] | Percent Effect [6] [%] | Percent Effect [7] [%] | Percent Effect [8] [%] | Percent Effect [9] [%] | Percent Effect [10] [%] | Percent Effect [11] [%]
1 | c1csc(-c2nc(CN3CCOC(Cn4cccn4)C3)co2)c1 (stereo unspecified) | -4.59 | 18.9 | -12.4 | 19.6 | 6.32 | -8.82 | 9.01 | 16.2 | 7.39 | 23.5 | -11.2
2 | Cc1ccc(C)c(-n2ccc3nc(N4CCCC4)ncc3c2=O)c1 | -0.118 | -6.67 | 21.7 | 3.47 | -2.16 | -6.16 | -2.96 | -1.59 | 3.17 | -5.13 | -0.262
3 | O=C(CC1CC1)N1CCn2cc(Cn3cncn3)nc2C1 | -2.33 | 10.4 | 4.72 | 3.11 | -4.04 | -13.6 | 10.8 | 2.39 | 3.17 | 11.5 | -6.64
4 | Cc1noc(C)c1CNC(=O)N1CCN(Cc2cscn2)CC1 | -5.7 | 15.8 | -5.03 | 9.82 | 5.45 | 0.766 | 3.51 | -2.83 | 6.37 | 17.1 | -14.9
5 | Cc1nc(C)n(CC2CCCN2Cc2nc(C3CC3)no2)n1 (stereo unspecified) | -1.33 | 2.63 | -3.31 | -2.5 | 4.32 | -3.83 | 1.34 | -15.7 | 2.45 | 4.88 | -4.84
6 | O=C(c1ccc(-n2cccn2)nc1)N1CCC(Nc2cccnn2)CC1 | -8.1 | 10.4 | 4.61 | 12.7 | 1.47 | 0.632 | 12.8 | 5.75 | 6.67 | 9.41 | -8.74
7 | C[C@@H]1CN(C2(C(=O)N3CCCCCC3)Cc3ccccc3C2)C[C@H](C)O1 | -2.48 | 6.94 | -6.6 | 11 | 6.51 | 3.97 | -0.702 | -2.77 | 2.1 | 2.56 | -1.63
8 | Cc1ccccc1CN1CCN(Cc2nccn2C)CC1 | -3.45 | 5.41 | -4.75 | 4.96 | -3.3 | -1.6 | 0.36 | 16.1 | 3.45 | 3.7 | -1.25
9 | CN1CCCC1c1cccc(Cc2ccccc2F)n1 (stereo unspecified) | -3.07 | -20.3 | 13.4 | 1.77 | -0.79 | -3.02 | -1.87 | 49.3 | 14 | 11.7 | 0.4
10 | CC1(C)CN(C(=O)NCCc2ccn(-c3ccccc3)n2)CCO1 | -4.22 | -2.6 | 8.97 | 11.9 | 1.47 | 4 | 2.02 | 8.51 | 2.86 | 7.06 | -12.9
11 | Cc1ccc2cc(CNCCCN3CCOCC3)c(=O)[nH]c2c1 | -3.73 | 4.05 | 11.3 | 5.46 | 0.395 | -0.696 | 6.08 | 12 | 5.38 | 9.09 | -7.66
